D2 PAM-1 – human D2 receptor positive allosteric modulation; DiscoveRx D2 beta-arrestin cells, luminescence, 90 min; 100% = 57 uM dopamine signal; P14416; 0.23% of 360,000 active; potentiation, % (concentration not given with the values); AID 624464; in the data active = potentiation above about 50%; inconclusive = mostly about 30% to 49%
Target sequence (P14416 whole entry, looked up): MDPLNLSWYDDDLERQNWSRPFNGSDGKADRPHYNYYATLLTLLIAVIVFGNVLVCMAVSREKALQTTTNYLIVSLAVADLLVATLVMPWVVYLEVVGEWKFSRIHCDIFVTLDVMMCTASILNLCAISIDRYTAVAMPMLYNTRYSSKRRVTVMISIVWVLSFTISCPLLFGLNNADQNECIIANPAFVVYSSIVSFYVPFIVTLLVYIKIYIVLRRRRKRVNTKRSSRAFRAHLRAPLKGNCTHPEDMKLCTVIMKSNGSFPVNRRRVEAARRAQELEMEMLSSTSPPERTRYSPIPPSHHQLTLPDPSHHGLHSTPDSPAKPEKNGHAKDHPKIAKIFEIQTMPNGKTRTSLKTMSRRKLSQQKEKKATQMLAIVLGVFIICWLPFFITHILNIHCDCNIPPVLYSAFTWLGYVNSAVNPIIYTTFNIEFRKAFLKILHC
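PathHunter beta-arrestin assay in DiscoveRx D2 cells. Compounds were added with an EC20 of dopamine (50 nM final) for 90 min at 37 deg C. Luminescence was read 1 h after detection reagent, with 57 uM dopamine as the EC100 control.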
D2 antag – D2 dopamine receptor (human) antagonism. P14416. AID 485344. inhibition, % at 10 µM. HEK293 TREx D2 cells, calcium flux, dopamine EC80. 2% of 340,000 active; in the data active = inhibition above about 30%; inactive = below that, where a call was filed; also: 0% is about no effect
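Inhibition of EC80 dopamine-driven calcium flux, recorded kinetically, defines activity here; cells are a tetracycline-induced HEK293 T-REx line expressing force-coupled D2.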
D2 ag-1 – activates the human D2 dopamine receptor. P14416. HEK293 T-REx D2 cells, calcium flux agonist mode. activation, % at 2 µM. 0.53% of 340,000 active;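 active = activation over 3 SD above normal in the single-dose calcium agonist read, cut at about 30% in these data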; also: 0% is about no effect
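Agonism is scored from calcium flux in a force-coupled, inducible HEK293 cell line expressing D2, read kinetically for 180 s after compound addition against dopamine controls.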
D2 ag-2 – agonists of human D2 dopamine receptor (beta-arrestin); 0.084% of 360,000 active; P14416; DiscoveRx PathHunter D2 beta-arrestin, luminescence, 90 min; 100% = 57 uM dopamine signal; activation, % (test concentration not listed); in the data active = activation above about 40%; inconclusive = between about 15% and that limit
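DiscoveRx PathHunter D2 beta-arrestin cells (2,100/well) attached overnight, then compound-stimulated 90 min at 37 C in HBSS/10 mM HEPES/0.1% Tween-20 buffer; beta-galactosidase complementation read by luminescence after 1 h at ambient temperature. Dopamine 57 uM final (EC100) as control.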
D2 PAM-2 – positively modulates the human D2 dopamine receptor allosterically; P14416; HEK293 T-REx D2, calcium flux, EC20 dopamine potentiation; potentiation, % at 10 µM; 0.34% of 340,000 active;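 active = potentiation over 3 SD above the plate norm, cut at about 30% in these data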; also: 0% is about no effect
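Calcium flux readout, no-wash dye, 1 read/s. Inducible HEK293 Trex D2 line, overnight 30 C. Compound alone 180 s (agonist flags), then EC20 dopamine, another 180 s to score potentiation.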
Active calls of the source: *; u = inconclusive; x = not tested or not shown; ! = a repeat was not active. Only some compounds are listed: those with a hit (about 2.4% of all), similar ones and a draw of the others.

SMILES	D2 PAM-1	D2 antag	D2 ag-1	D2 ag-2	D2 PAM-2
Cc1cc(-c2ccc(S(=O)(=O)Nc3cc(Cl)ccc3C)s2)on1	x	x	x	x	-4
COc1ccc(Cc2nn3c(Cn4nnc5ccccc54)nnc3s2)cc1	-4	39*	-1	-2	1
COc1ccc(NS(=O)(=O)c2cc3[nH]c(=O)c(=O)[nH]c3cc2C)cc1Cl	x	x	1	x	5
O=C(O)CC/C(=N\Nc1ccc(S(=O)(=O)N2CCOCC2)cc1[N+](=O)[O-])c1cccs1	-8	30*	-1	-5	-2
CCCS(=O)(=O)NC(=O)C1(C)CCN(C(=O)c2ccc(C#N)cc2)C1 (stereo unspecified)	-9	x	x	2	x
CCN(CC)S(=O)(=O)c1ccc(C)c(NC(=O)CN(C)C)c1	-15	5	0	0	1
COc1cc(NC(=O)CC2C(=O)OCCN2Cc2ccccc2)cc(OC)c1 (stereo unspecified)	x	x	0	x	-6
Cc1cccc(NC(=S)N2CCN(c3ccccn3)CC2)c1	11	-11	2	1	2
CSc1ccc(C2Nc3cccc4cccc(c34)N2)cc1	58*	-11	0	54*	8
CC1CCCCN1C(=O)/C=C/c1ccccc1[N+](=O)[O-] (stereo unspecified)	-3	30*	0	-5	14
COc1cc(/C=C(/C(=O)O)c2ccc(-c3ccccc3)cc2)cc(OC)c1OC	5	-17	-1	8	30*
CC(=O)N1CCc2c(sc3c2c(=O)n(CCc2ccccc2)c(=O)n3CC(=O)Nc2ccc(C)c(F)c2)C1	x	x	1	x	3
CCCCC1Cc2[nH]c(=S)[nH]c(=O)c2C(c2ccc(Cl)cc2)O1 (stereo unspecified)	-12	x	x	-4	x
CC(=O)C1=C(c2ccc(Cl)c(Cl)c2)N(C(C)=O)n2cnnc2S1	x	x	-1	x	9
CCCNCC1C(Oc2ccc(Cl)cc2)C(=O)N1c1ccccc1C (stereo unspecified)	-22	51*	1	-5	-23
COc1ccc(NC(=S)N2CCC(N(C)CC3CCCO3)CC2)cc1 (stereo unspecified)	-6	30*	-3	0	13
COc1cc(/C=C2/CCC/C(=C\c3cc(O)c(OC)c(Cl)c3)C2=O)cc(Cl)c1O	-21	12	2	-10	38*
COc1cc(NC(=O)C2CCC(CNc3c(N4CCC(C)CC4)c(=O)c3=O)CC2)cc(OC)c1 (stereo unspecified)	-7	16	0	-2	30*
N/C(Cc1ccc(Cl)cc1)=N\OC(=O)c1ccccc1	68*	15	-2	u	-5
Cc1ccccc1C(=O)Nc1sc2c(c1C(=O)N1CCCCC1)CCC(C)C2 (stereo unspecified)	x	x	-1	x	-7
O=C1C(=Cc2ccncc2)CCCc2ccccc21	-10	x	x	-4	x
CCOc1ccc(C(C)NC(=S)NC2CCCCC2)cc1 (stereo unspecified)	14	x	x	1	x
O=C(Nc1ccc(OC(F)(F)F)cc1)c1ccc2nc[nH]c2c1	13	62*	1	4	-9
COc1ccc(NC(=O)C2CCCN2S(=O)(=O)c2ccc(F)cc2)cc1 (stereo unspecified)	-7	30*	1	-1	-3
CCSc1oc(-c2ccco2)nc1S(=O)(=O)c1ccc(C)cc1	-8	-2	-1	-4	34*
SMILES	D2 PAM-1	D2 antag	D2 ag-1	D2 ag-2	D2 PAM-2
COC(=O)c1cc2cc(NS(=O)(=O)c3ccc(C)cc3)ccc2s1	-9	-9	-2	-2	43*
O=C(NCc1ccccc1)C(=O)NCC(c1ccco1)N1CCN(c2ccccc2F)CC1 (stereo unspecified)	-2	-6	11	-4	-5
OC(CN1CCN(c2ccccn2)CC1)Cn1c2ccccc2c2ccccc21 (stereo unspecified)	-6	2	2	8	-19
CCc1cccc(C)c1NC(=O)C1=C(C)C(=O)OC12CCC(C)CC2 (stereo unspecified)	x	x	0	x	1
Cc1cc(C)c(S(=O)(=O)NCCOc2ccccc2)c(C)c1-n1cnnn1	-1	-30	3	-2	41*
CCC(C)c1ccccc1N1CC(C(=O)N2CCN(c3ccccc3)CC2)CC1=O (stereo unspecified)	10	x	x	-1	x
CN(C/C=C/c1ccccc1[N+](=O)[O-])Cc1ccccc1	-7	57*	0	1	-21
COc1ccc(C2=NOC(C(=O)NC(C)(C)C)C2)cc1 (stereo unspecified)	-1	-11	1	-3	2
Cc1ccc(NS(=O)(=O)c2ccc(-c3coc(C)n3)cc2)c(Cl)c1	-6	x	x	-1	x
C=CCN(C(=O)CNC(=O)c1ccco1)C(C(=O)NC1CCCCC1)c1ccccc1F (stereo unspecified)	-7	-7	0	-4	38*
CN1Cc2cccc3c2C(Cc2ccccc2S3)C1 (stereo unspecified)	-34	48*	1	-2	-25
Cc1ccc(CNC(=O)Cn2c(=O)n(-c3ccc(C)c(F)c3)c(=O)c3sc4ccccc4c32)cc1	x	x	1	x	1
Cc1nc(Cl)sc1C(=O)Nc1ccccc1Cl	53*	-8	-1	2	6
CCOC(=O)c1cc2c(=O)n3ccccc3nc2n(CCCOC)c1=NC(=O)C(C)(C)C	-9	-6	32*	-4	-8
CCCCN(C)C1=CC2=CC(=C(C#N)C#N)CCC2CC1 (stereo unspecified)	13	73*	140*	10	-19
CCSc1nnc(NC(=O)c2c(-c3ccccc3Cl)noc2C)s1	23	109*	1	-3	15
CC(C)(C)C1CCC(OCC(O)CN2CCCC2)CC1 (stereo unspecified)	2	-8	-1	-7	12
COc1ccc(S(=O)(=O)N2CCC(N3CCCCC3)CC2)cc1	-17	-11	0	-4	-5
CCOC(=O)CCC(=O)NCc1ccc2c(c1)cc(C)n2C	2	-8	0	0	-5
CCOC(=O)c1ccc(NC(=S)N(CCCN2CCN(CC)CC2)Cc2cccs2)cc1	-7	2	-9	-12	9
Cc1csc(SCC(=O)Nc2ccc(C)c(F)c2)n1	-17	37*	-1	-3	-23
Fc1ccc(CNc2cnccn2)cc1	-4	-17	0	-1	5
Cc1cc(C)cc(C(=O)O/N=C(\N)c2ccc(Br)cc2)c1	64*	35*	0	u	4
OCCC1CN(Cc2cc(F)ccc2F)CCN1CCCc1ccccc1 (stereo unspecified)	-6	83*	-1	-7	-35
CSc1nc(NCc2ccco2)c2ccccc2n1	-10	31*	1	-2	-5
CSc1ccc(OC2(C)CCN(Cc3ccc(OC(C)C)cc3)C2)cc1 (stereo unspecified)	-8	x	x	3	x

Compound activity deposited in PubChem by National Center for Advancing Translational Sciences (NCATS).
